In PubChem BioAssay (NCI):
About 79,000 compounds went through this panel and 15% of them were active in at least one assay; those are over-represented in the sample as a whole. The source made the active and inactive calls. Cut-off read from the data, not from the text of the source: active = growth inhibition above about 70%; inactive = the rest.

Legend:
[1] = NCI Yeast Anticancer Drug Screen. Data for the mec2-1 strain (AID 157); conditions: S. cerevisiae mec2-1 strain, active compounds read high
How it was run: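 Compounds were applied to mec2-1 yeast cells. Their growth was then compared with that of vehicle-treated cultures to give growth inhibition.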

[2] = NCI Yeast Anticancer Drug Screen. Data for the rad14 strain (AID 159);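 note: 0% = growth of vehicle-treated control cultures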; conditions: S. cerevisiae rad14 strain growth inhibition, active compounds read high
How it was run: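 DNA repair-defective yeast, compound-exposed; % growth inhibition derived by comparison with vehicle-treated controls.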

[3] = NCI Yeast Anticancer Drug Screen. Data for the sgs1 mgt1 strain (AID 161);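 note: 0% = growth of cultures given vehicle only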; conditions: S. cerevisiae sgs1 mgt1 strain, active compounds read high
How it was run: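 This yeast growth screen uses a strain with defined DNA-repair lesions; compound-treated growth is compared with vehicle-treated growth.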

[4] = NCI Yeast Anticancer Drug Screen. Data for the CLN2oe strain (AID 163);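 note: 0% = growth of vehicle-only control cultures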; conditions: S. cerevisiae CLN2oe strain, active compounds read high
How it was run: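 Cells of an engineered yeast line with disturbed cell-cycle regulation are treated with compound. Inhibition of growth is then calculated relative to the vehicle-treated reference.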

[5] = NCI Yeast Anticancer Drug Screen. Data for the cln2 rad14 strain (AID 165);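 note: 0% = growth equal to vehicle treated cultures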; conditions: S. cerevisiae cln2 rad14 strain, active compounds read high
How it was run: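 Strain: cln2 rad14 yeast, altered in cell cycle control and DNA damage repair. Read-out: growth inhibition vs vehicle.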

[6] = NCI Yeast Anticancer Drug Screen. Data for the bub3 strain (AID 167); conditions: S. cerevisiae bub3 mutant strain, active compounds read high
How it was run: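 In this screen, a yeast mutant lacking normal mitotic checkpoint function is challenged with compound. Relative growth versus vehicle gives the inhibition value.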

[7] = NCI Yeast Anticancer Drug Screen. Data for the mlh1 strain (AID 171);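 note: 0% = growth of vehicle-treated control cultures of the same strain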; conditions: S. cerevisiae mlh1 strain growth inhibition, active compounds read high
How it was run: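 Test agents were incubated with yeast bearing a defined DNA damage repair or cell cycle control alteration; values are growth inhibition normalised to vehicle-treated cultures.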

[8] = NCI Yeast Anticancer Drug Screen. Data for the sgs1 strain (AID 173);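 note: 0% = growth of vehicle-only control cultures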; conditions: S. cerevisiae sgs1 mutant, active compounds read high
How it was run: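 Strain with an altered DNA repair or cell cycle pathway exposed to compound. Growth then measured. Value = inhibition versus vehicle control.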

[9] = NCI Yeast Anticancer Drug Screen. Data for the mlh1 rad18 strain (AID 175); conditions: S. cerevisiae mlh1 rad18 strain growth inhibition, active compounds read high
How it was run: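 A repair-deficient yeast strain is exposed to test compound, and growth is scored relative to vehicle-treated controls.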

[10] = NCI Yeast Anticancer Drug Screen. Data for the rad18 strain (AID 177); conditions: S. cerevisiae rad18 mutant growth inhibition, active compounds read high
How it was run: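 DNA-repair-defective yeast; compound treatment; growth inhibition scored against vehicle.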

[11] = NCI Yeast Anticancer Drug Screen. Data for the rad52 strain (AID 147);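 note: 0% = growth of vehicle-treated control cultures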; conditions: S. cerevisiae rad52 mutant growth inhibition, active compounds read high
How it was run: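 Growth of repair-deficient yeast cells was compared between compound-treated and vehicle-treated cultures to give percent inhibition.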

[12] = NCI Yeast Anticancer Drug Screen. Data for the wt1 strain (AID 149);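 note: 0% = growth of vehicle-treated wt1 cultures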; conditions: S. cerevisiae wt1 strain (SPY 50644) growth inhibition, active compounds read high
How it was run: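 wt1 strain grown with compound or vehicle; inhibition taken from the growth difference.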

[13] = NCI Yeast Anticancer Drug Screen. Data for the rad50EPP+ strain (AID 151);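 note: 0% = growth of vehicle-treated control cultures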; conditions: S. cerevisiae rad50 mutant strain, active compounds read high
How it was run: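 Measured: growth inhibition of rad50EPP+ yeast. Reference: vehicle-treated controls. Screen uses strains with defined genetic alterations in DNA damage repair or cell cycle control.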

[14] = NCI Yeast Anticancer Drug Screen. Data for the mgt1 strain (AID 153); conditions: S. cerevisiae mgt1 mutant growth inhibition, active compounds read high
How it was run: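 Compounds were applied to mgt1 mutant yeast, and growth was then compared against vehicle-treated control cultures to give percent inhibition.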

[15] = NCI Yeast Anticancer Drug Screen. Data for the rad50 strain (AID 155);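 note: 0% = growth of vehicle-only cultures of the same strain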; conditions: S. cerevisiae rad50 strain growth inhibition, active compounds read high
How it was run: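 DNA repair mutant yeast, compound exposure, growth read-out; inhibition is taken relative to vehicle.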

[16] = NCI Yeast Anticancer Drug Screen. Data for the wt2 strain (AID 169);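 note: 0% = growth of vehicle-treated yeast cultures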; conditions: S. cerevisiae wt2 strain growth inhibition, active compounds read high
How it was run: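 Growth of compound-treated yeast is measured and expressed as inhibition relative to vehicle-only controls.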

[17] = at 5.0 µM (retest, dose inferred, filed as 0.5)
[18] = at 50.0 µM (retest, dose inferred, filed as 5.0)

Measured: growth inhibition

NC(=S)N/N=C1\c2ccccc2CCC1CCC1(O)CCc2ccccc2C1=O (stereo not drawn)
inactive: [1]; [17] -1% | [1]; at 11.0 µM 16% | [1]; at 33.0 µM 50% | [1]; [18] 55% | [2]; at 1.2 µM 2% | [2]; at 3.7 µM 7% | [2]; at 11.0 µM 47% | [3]; [17] 10% | [4]; at 1.2 µM 38% | [4]; at 3.7 µM 36% | [4]; at 11.0 µM 42% | [4]; at 33.0 µM 64% | [5]; [17] 18% | [6]; at 1.2 µM 20% | [6]; at 3.7 µM 13% | [6]; [17] 17% | [6]; at 11.0 µM 34% | [6]; at 50.0 µM 46.1% | [7]; at 1.2 µM 14% | [7]; at 3.7 µM 14% | [7]; at 11.0 µM 46% | [8]; at 1.2 µM 34% | [8]; at 3.7 µM 34% | [8]; at 11.0 µM 63% | [9]; [17] 0% | [10]; at 1.2 µM 52% | [10]; at 3.7 µM 50% | [10]; at 11.0 µM 63%
active: [1]; at 50.0 µM 88.2% | [1]; at 100.0 µM 81% | [2]; at 33.0 µM 82% | [2]; at 100.0 µM 86% | [3]; [18] 88% | [3]; at 50.0 µM 92.5% | [4]; at 100.0 µM 82% | [5]; [18] 81% | [5]; at 50.0 µM 89.7% | [6]; at 33.0 µM 84% | [6]; [18] 83% | [6]; at 100.0 µM 85% | [7]; at 33.0 µM 79% | [7]; at 100.0 µM 81% | [8]; at 33.0 µM 82% | [8]; at 100.0 µM 84% | [9]; [18] 83% | [9]; at 50.0 µM 93.3% | [10]; at 33.0 µM 86% | [10]; at 100.0 µM 81%

CSc1nc(-c2ccccc2)nc(=[N+]2CCOCC2)s1
inactive: [11]; at 1.2 µM 17% | [11]; at 3.7 µM 52% | [12]; at 1.2 µM 5% | [12]; at 3.7 µM 11% | [12]; at 11.0 µM 23% | [12]; at 33.0 µM 56% | [13]; at 1.2 µM 27% | [13]; at 3.7 µM 56% | [14]; at 1.2 µM 3% | [14]; at 3.7 µM 11% | [14]; at 11.0 µM 31% | [15]; at 1.2 µM 13% | [15]; at 3.7 µM 37% | [1]; at 1.2 µM 1% | [1]; at 3.7 µM 8% | [1]; [17] 18% | [1]; at 11.0 µM 32% | [1]; [18] 18% | [2]; at 1.2 µM 4% | [2]; at 3.7 µM 9% | [2]; at 11.0 µM 25% | [3]; [17] 44% | [3]; [18] 44% | [4]; at 1.2 µM -4% | [4]; at 3.7 µM 6% | [4]; at 11.0 µM 21% | [6]; at 1.2 µM -8% | [6]; at 3.7 µM -3% | [6]; [17] 21% | [6]; at 11.0 µM 32% | [6]; [18] 21% | [16]; at 1.2 µM 6% | [16]; at 3.7 µM 15% | [16]; at 11.0 µM 37% | [7]; at 1.2 µM -1% | [7]; at 3.7 µM 10% | [7]; at 11.0 µM 35% | [8]; at 1.2 µM 10% | [8]; at 3.7 µM 31% | [9]; [17] 35% | [9]; [18] 35% | [10]; at 1.2 µM 16% | [10]; at 3.7 µM 50%
active: [11]; at 11.0 µM 83% | [11]; at 33.0 µM 97% | [11]; at 100.0 µM 98% | [12]; at 100.0 µM 93% | [13]; at 11.0 µM 77% | [13]; at 33.0 µM 89% | [13]; at 100.0 µM 93% | [14]; at 33.0 µM 87% | [14]; at 100.0 µM 98% | [15]; [17] 74% | [15]; at 11.0 µM 79% | [15]; at 33.0 µM 94% | [15]; [18] 74% | [15]; at 50.0 µM 88.8% | [15]; at 100.0 µM 98% | [1]; at 33.0 µM 73% | [1]; at 50.0 µM 73.5% | [1]; at 100.0 µM 98% | [2]; at 33.0 µM 78% | [2]; at 100.0 µM 99% | [3]; at 50.0 µM 86.4% | [4]; at 33.0 µM 77% | [4]; at 100.0 µM 96% | [6]; at 33.0 µM 82% | [6]; at 50.0 µM 81.6% | [6]; at 100.0 µM 96% | [16]; at 33.0 µM 81% | [16]; at 100.0 µM 97% | [7]; at 33.0 µM 76% | [7]; at 100.0 µM 98% | [8]; at 11.0 µM 72% | [8]; at 33.0 µM 94% | [8]; at 100.0 µM 98% | [9]; at 50.0 µM 82.2% | [10]; at 11.0 µM 86% | [10]; at 33.0 µM 94% | [10]; at 100.0 µM 98%
